PubChem BioAssay (NCATS)
Results filed as inconclusive are left out. A number with no mark means an inactive call. The source made the active and inactive calls. Calls come from the whole dose curve; as a rule, active = well fitted inhibition curve with a large enough effect; inconclusive = small, poorly fitted or top-dose-only effect; inactive = no such curve, though single readings can be large or run the other way.

Assay: BET inhibitor-based combinations targeting novel dependencies in MECOM-rearranged (r) AML: UCSD-AML1 cell line (AID 2202235); note: nearly all actives have a fitted effect of over 40% in size;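 for viability (% of control): plate controls were DMSO vehicle wells for no effect and blank wells for full effect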
Settings: UCSD-AML1 AML cells viability, CellTiter-Glo, 48 h; series mostly up to 46 µM; viability (% of control): at the top concentration
Source text: Ecotropic viral insertion site 1 (EVI1) is located on chromosome 3q26.2 as part of the MECOM (MDS and EVI1 complex) locus. Under normal hematopoiesis, EVI1 is a regulator of hematopoietic stem cell maintenance and self-renewal and EVI1 levels decrease as the cells differentiate. In approximately 5-10% of de novo acute myeloid leukemia (AML) EVI1 is aberrantly expressed, including Chromosomal inv(3)(q21;q26.2) or t(3;3)(q21;q26.2) alterations (MECOM-r) that account for about 50% of AML with EVI1 overexpression 31. AMLs with high levels of EVI1 have a poor prognosis and an overall survival time averaging between 10-14 months. EVI1 overexpression confers resistance in leukemia cells, highlighting the need to develop new targeted therapies for EVI1 overexpressing AMLs. Here, we performed an unbiased chemical drug screening by evaluating the single agent activity of a collection of 2,480 oncology-focused, approved and investigational drugs (NCATS Mechanism Interrogation Plates, MIPE v5.0) against a panel of seven AML cell lines. These included four MECOM-r cell-lines (AML-191, AML-194, UCSD-AML1 and HNT-34) and three non-MECOM-r AMLs (MV4-11, OCI-AML3 and SET-2). Exploiting the mechanistic redundancy built in the library, we identified target-level sensitivities in MECOM-r AML cells and relative activity as compared to other AML subtypes.
A collection of 2480 mechanistically annotated dugs (MIPE v5.0) was used to screen four 3q26.2 rearranged AML cell lines and three non-3q26.2 rearranged AML cell lines. This library purposely exploits redundancy by including multiple inhibitors of key onco-targets, while simultaneously encompassing mechanistic diversity, targeting more than 800 distinct mechanisms of action. Briefly, cells were seeded in 5 uL of growth media using a Multidrop Combi dispenser into 1536 well white polystyrene tissue culture treated plates (Corning) at a density of 500cells/well. For each cell-line, for each of the 2480 drugs in MIPE v5.0 library, an 11-point dose curve was generated via a 1536 pin-tool. Plates were incubated for 48 hr at standard incubator conditions, covered by a stainless steel gasketed lid to prevent evaporation. Cell viability was determined by luminescence based, Cell Titer Glo assay (Promega). In detail, 3 uL of Cell Titer Glo were added to each well and plates were incubated at room temperature for 15 min with a stainless-steel lid in place. Luminescence readings were taken using a Viewlux (PerkinElmer) with a 2 s exposure time per plate. Compound dose-response curves were normalized to DMSO and empty well controls on each plate. Quantitative drug activity data from dose-response curves was determined utilizing area Under the Curve (AUC) and Z-transformed AUC (Z-AUC, a mean-centering transformation applied to each individual cell-line screened).
Potency is the fitted concentration of half-maximal effect.

SMILES | viability (% of control) | Potency
CN(C)[C@@H]1C(=O)C(C(N)=O)=C(O)[C@@]2(O)C(=O)C3=C(O)c4c(O)cccc4[C@@](C)(O)[C@H]3C[C@@H]12 | 78% | 
C#CCN(C)[C@H](C)Cc1ccccc1 | 106% | 
CC[C@H]1/C=C\C=C/C[C@@H](C)[C@H](O)[C@@](C)(O)C(=O)[C@@H](C)[C@H](O)[C@@H](C)C(=O)[C@@H](C)[C@H](O)[C@@H](C)/C=C\C(=O)O[C@@H]2[C@H](C)[C@H](CC1)O[C@]1(CC[C@H](C)[C@H](C[C@@H](C)O)O1)[C@H]2C |  | 7420 nM (active)
C/C(=C\c1csc(C)n1)[C@@H]1C[C@@H]2O[C@@H]2CCC[C@H](C)[C@H](O)[C@@H](C)C(=O)C(C)(C)[C@@H](O)CC(=O)O1 |  | 18.6 nM (active)
C[C@@H](C1CC[C@@]2(O)C3=CC(=O)[C@@H]4C[C@@H](O)[C@@H](O)C[C@]4(C)[C@H]3CC[C@]12C)[C@H](O)CCC(C)(C)O (stereo not given in full) | 105% | 
CC[C@@]1(O)C(=O)OCc2c1cc1n(c2=O)Cc2cc3ccccc3nc2-1 |  | 10.5 nM (active)
COc1ccc(C(=O)c2c(C)n(CCN3CCOCC3)c3cc(I)ccc23)cc1 | 109% | 
COC12C(COC(N)=O)C3=C(C(=O)C(C)=C(N)C3=O)N1CC1C2N1C (stereo not given) | 110% | 
O=C(NCC1CCOCC1)c1cnc(Nc2ccc(Cl)cc2Cl)nc1C(F)(F)F | 97.9% | 
O=P1(NCCCl)OCCCN1CCCl (stereo not given) | 107% | 
CN(C)CCN(C)CCc1ccc(Cl)c(Cl)c1 | 110% | 
O=c1[nH]c2ccc(Cl)cc2c(N[C@@H]2CN3CCC2CC3)c1-c1nc2ccccc2[nH]1 |  | 417 nM (active)
COC1=C[C@@H]2[C@@H]3Cc4ccc(OC)c(O)c4[C@]2(CCN3C)CC1=O | 100% | 
CN1C(=O)COc2c(C(=O)NC3CN4CCC3CC4)cc(Cl)cc21 (stereo not given) | 105% | 
C/C=C(/C)C(=O)O[C@H]1C(C)=C2[C@H]([C@@H]1OC(=O)CCCCCCC)[C@@](C)(OC(C)=O)C[C@H](OC(=O)CCC)[C@@]1(O)[C@H]2OC(=O)[C@@]1(C)O |  | 132 nM (active)
CC(=O)N1N=C(c2ccc(N)cc2)c2cc3c(cc2C[C@H]1C)OCO3 | 105% | 
CCNC(=O)C[C@@H]1N=C(c2ccc(Cl)cc2)c2cc(OC)ccc2-n2c(C)nnc21 |  | 833 nM (active)
Cc1sc2c(c1C)C(c1ccc(Cl)cc1)=N[C@@H](CC(=O)OC(C)(C)C)c1nnc(C)n1-2 |  | 742 nM (active)
C[C@@H]1CC[C@H]2[C@@H](C)C(=O)O[C@@H]3O[C@@]4(C)CC[C@@H]1[C@]32OO4 | 102% | 
Cn1c(CCCC(=O)O)nc2cc(N(CCCl)CCCl)ccc21 |  | 18600 nM (active)

SMILES | viability (% of control) | Potency
CC[C@@H](C(N)=O)N1CCCC1=O | 102% | 
C[C@]12CCC(=O)C(O)=C1CC[C@@H]1[C@@H]2CC[C@]2(C)C(=O)CC[C@@H]12 | 110% [at 92.2 µM] | 
O=C(O)CNC(=O)C1C(=O)N(C2CCCCC2)C(=O)N(C2CCCCC2)C1=O | 104% | 
CNCC(O)c1ccc(O)cc1 (stereo not given) | 105% | 
C[C@H]1[C@H](O)[C@@H](C)/C=C/C=C/CC/C=C/C=C/C=C/C=C/[C@H](O[C@@H]2O[C@H](C)[C@@H](O)[C@H](N)[C@@H]2O)C[C@@H]2O[C@](O)(C[C@@H](O)[C@H](O)CC[C@@H](O)C[C@@H](O)C[C@@H](O)CC(=O)O[C@H]1C)C[C@H](O)[C@H]2C(=O)O | 94% | 
C#C[C@]1(O)C=C[C@H]2[C@@H]3CCC4=CC(=O)CC[C@@H]4[C@H]3CC[C@@]21CC | 97.6% | 
CN1[C@H]2CC(O)C[C@H]1[C@H]1O[C@H]12 (stereo not given in full) | 120% | 
COc1cc2cc(c1Cl)N(C)C(=O)C[C@H](OC(=O)C(C)C)[C@]1(C)O[C@@H]1[C@H](C)[C@@H]1C[C@@](O)(NC(=O)O1)[C@H](OC)/C=C/C=C(\C)C2 | 15.6% | 
COC1(CS(=O)c2ccccc2)CCN(CCc2c[nH]c3ccc(F)cc23)CC1 (stereo not given) | 105% | 
CC(C)(C)c1cc(C=C(C#N)C#N)cc(Br)c1O |  | 33200 nM (active)
C[C@]12CC[C@@H]3[C@@H](CCC4=CC(=O)CC[C@@H]43)[C@@H]1CC[C@@H]2OC(=O)CCc1ccccc1 | 115% | 
CCC1(c2ccc(N)cc2)CCC(=O)NC1=O (stereo not given) | 108% | 
C[C@]12Cc3cn[nH]c3C[C@@H]1CC[C@@H]1[C@@H]2CC[C@@]2(C)[C@H]1CC[C@]2(C)O | 84.7% | 
COC[C@H]1OC(=O)c2coc3c2[C@@]1(C)C1=C(C3=O)[C@@H]2CC[C@H](O)[C@@]2(C)C[C@H]1OC(C)=O |  | 1660 nM (active)
Cc1[nH]nc2ccc(-c3cncc(OC[C@@H](N)Cc4c[nH]c5ccccc45)c3)cc12 |  | 468 nM (active)
C[C@@H]1O[C@@H](O[C@H]2C[C@@H](O)[C@]3(CO)[C@H]4[C@H](O)C[C@]5(C)[C@@H](C6=CC(=O)OC6)CC[C@]5(O)[C@@H]4CC[C@]3(O)C2)[C@H](O)[C@H](O)[C@H]1O |  | 83.3 nM (active)
Cc1c(C(=O)Nc2cccc(C(F)(F)F)c2)cc(-c2ccccc2)n1CCCN1CCOCC1 | 79.1% | 
CN(C)[C@@H]1C(=O)C(C(N)=O)=C(O)[C@@]2(O)C(=O)C3=C(O)c4c(O)cccc4[C@@](C)(O)[C@H]3[C@H](O)[C@@H]12 | 108% | 
CCc1c(C(=O)C(N)=O)c2c(OCC(=O)O)cccc2n1Cc1ccccc1 | 108% | 
COC[C@@H](NC(C)=O)C(=O)NCc1ccccc1 | 103% | 
